Laboratory results as given in PubChem BioAssay (NCATS).
“And” between values parts separate entries of the source, which are not always exact repeats. Equal entries are not always repeated. Inconclusive results are not listed. Entries that show only a call come without a potency. Where a structure was tested more than once in an assay, its records may differ in their call. The source made the active and inactive calls. Unless noted, calls come from the whole dose curve; as a rule, active = well fitted curve in the direction sought with a large enough effect; inconclusive = small, poorly fitted or top-dose-only effect, or another doubt; inactive = no such curve, though single readings can be large; an effect the other way counts as inactive or inconclusive.

Legend:
[1] = qHTS for inhibitors of adenylyl cyclases using a fission yeast platform: a pilot screen against the NCATS LOPAC library (AID 1347410)
Summary of the method: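 Fission yeast qHTS: CHP2027 cells (AC9-GNAS-PDE4D2, fbp1-GFP), 5x10^6 cells/mL working density, EMM + His/Lys/Ura; LOPAC at up to 57 µM final; 18 h dark, 30C; GFP by laser cytometry. DPI positive control, DMSO vehicle.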

[2] = target: Single-stranded DNA cytosine deaminase (Homo sapiens) (UniProt Q9GZX7); test: Validation qHTS assay for inhibitors of Activation Induced Cytidine Deaminase (AID): AID signal (AID 1347429)
Sequence of Single-stranded DNA cytosine deaminase (Homo sapiens) (Q9GZX7 whole entry, looked up): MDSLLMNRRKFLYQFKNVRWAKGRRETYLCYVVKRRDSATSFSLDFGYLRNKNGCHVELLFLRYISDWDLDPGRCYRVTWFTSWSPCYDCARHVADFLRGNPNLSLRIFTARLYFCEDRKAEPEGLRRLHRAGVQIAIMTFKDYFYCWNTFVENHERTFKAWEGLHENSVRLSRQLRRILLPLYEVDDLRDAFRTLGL
Summary of the method: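 Compounds (up to 114 uM final) are tested against AID plus UDG using DJC20/DJC23 FRET substrate. Reactions incubate 4 hr at room temperature, receive NaOH for 30 min, and are read at Ex 540/Em 590 nm.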

[3] = Primary qHTS for inhibitors of La Crosse Virus (LACV) - induced cell death in SH-SY5Y cells (AID 1508616);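 note: top concentration of the series differs between compounds; higher means more rescue of cells from virus-induced death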
Summary of the method: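 Screening measures cell viability in LACV-infected SH-SY5Y cultures. Compound was added before virus (0.01 MOI), and ATP was detected by luminescence 6 days later.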

[4] = Primary qHTS for inhibitors of nuclear receptor binding SET domain protein 2 (NSD2) in an isogenic RCH-ACV NSD2 p.E1099K mutant (9B) (AID 1645876); note: nearly all actives have a fitted effect of over 70% in size; note: potency is the fitted concentration of half-maximal effect
[5] = qHTS to identify inhibitors of the type 1 interferon - major histocompatibility complex class I in skeletal muscle: primary screen against the NCATS Mechanism Interrogation Plate v5.0 (MIPE) Libary (AID 1347411); note: nearly all actives have a fitted effect of over 65% in size
Summary of the method: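 IFN-beta-driven (4 ng/ml) HLA-B-HiBit expression in CRISPR-tagged C25cl48 myoblasts; compounds 11-pt, 1:3, max 46 uM, 24 hr exposure; lytic NanoLuc complementation luminescence.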

[6] = target: Protein phosphatase 1D (Homo sapiens) (UniProt O15297); test: RapidFire Mass Spectrometry qHTS Assay for Modulators of WT P53-Induced Phosphatase 1 (WIP1) (AID 1347424);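 note: amount of dephosphorylated VEPPL-S-QETFS peptide product formed by WIP1; series mostly up to about 63 µM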
Sequence of Protein phosphatase 1D (Homo sapiens) (O15297 whole entry, looked up): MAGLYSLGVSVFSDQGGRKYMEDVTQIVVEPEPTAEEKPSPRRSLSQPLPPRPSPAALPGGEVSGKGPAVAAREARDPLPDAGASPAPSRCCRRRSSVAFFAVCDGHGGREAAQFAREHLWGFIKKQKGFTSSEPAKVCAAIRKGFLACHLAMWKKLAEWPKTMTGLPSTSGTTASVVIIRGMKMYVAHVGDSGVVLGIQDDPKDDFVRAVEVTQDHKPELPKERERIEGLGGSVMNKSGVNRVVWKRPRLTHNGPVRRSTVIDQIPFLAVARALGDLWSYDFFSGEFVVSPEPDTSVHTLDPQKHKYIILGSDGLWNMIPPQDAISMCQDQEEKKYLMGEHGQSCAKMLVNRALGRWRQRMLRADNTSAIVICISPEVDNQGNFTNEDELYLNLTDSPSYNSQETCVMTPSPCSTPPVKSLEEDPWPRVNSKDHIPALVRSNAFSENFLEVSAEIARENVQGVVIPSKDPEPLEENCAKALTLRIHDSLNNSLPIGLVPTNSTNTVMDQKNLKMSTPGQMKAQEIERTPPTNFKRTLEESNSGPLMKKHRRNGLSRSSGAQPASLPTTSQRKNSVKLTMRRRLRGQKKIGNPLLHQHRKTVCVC
Summary of the method: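 RapidFire mass spectrometry measured dephosphorylated peptide after 5 min room-temperature reaction of 2 uM VEPPL-pS-QETFS with 10 nM WIP1 (50 mM Tris-HCl pH 7.5, 30 mM MgCl2, 0.1 mM EGTA, BSA), following 1 hr compound preincubation; 1 uM isotope-labelled product standard.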

[7] = target: Protein phosphatase 1D (Homo sapiens) (UniProt O15297); test: Rhodamine-PBP qHTS Assay for Modulators of WT P53-Induced Phosphatase 1 (WIP1) (AID 1347425)
Summary of the method: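 WIP1 (5 nM final) was preincubated with compound for 1 hour at room temperature. It then dephosphorylated 10 uM VEPPL-pS-QETFS peptide in Tris-HCl pH 7.5 with 30 mM MgCl2. Released Pi was detected by 10 uM Rh-PBP fluorescence (ex 525/em 598 nm) read at 1-min intervals for 11 min, as delta f1 - f0.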

[8] = target: Calcium and integrin-binding protein 1 (Homo sapiens) (UniProt Q99828); test: Primary qHTS for Identification of Calcium Integrin Binding Protein 1 (CIB1) Competitor (AID 1508620);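 note: GST tagged CIB1 binding a fluorescein labelled alphaIIb integrin peptide tracer; top concentration of the series differs between compounds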
Sequence of Calcium and integrin-binding protein 1 (Homo sapiens) (Q99828 whole entry, looked up): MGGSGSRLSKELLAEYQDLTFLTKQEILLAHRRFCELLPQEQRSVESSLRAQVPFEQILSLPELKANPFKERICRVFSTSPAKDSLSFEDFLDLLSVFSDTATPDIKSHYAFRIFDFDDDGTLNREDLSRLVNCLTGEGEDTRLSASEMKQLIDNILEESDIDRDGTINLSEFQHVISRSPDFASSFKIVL
Summary of the method: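 CIB1-GST (1 uM final) and compound incubated 15 min at room temperature before adding FITC-alphaIIb peptide tracer (100 nM final). Competition for binding read by fluorescence polarization (ex 480, em 540) after another 15 min at room temperature.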

[9] = Primary qHTS for small molecule stabilizers of the endoplasmic reticulum resident proteome: Secreted ER Calcium Modulated Protein (SERCaMP) assay (AID 1508630); note: potency is the fitted concentration of half-maximal effect
Summary of the method: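 The SH-SY5Y reporter protocol was run at 3 concentrations up to 38.3 uM (primary) or 11 concentrations (follow-up): 16 h compound, 100 nM thapsigargin for 4 h, then extracellular luciferase luminescence.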

[10] = target: Cytochrome P450 2D6 (Homo sapiens) (UniProt P10635); test: Cytochrome P450 family 2 subfamily D member 6 (CYP2D6) small molecule antagonists: luciferase biochemical (cell-free) qHTS assay (AID 1645840; active = well fitted curve in the direction sought with a large enough effect in the repeat runs; an effect the other way counts as inactive or inconclusive; note: nearly all actives have a fitted effect of over 55% in size; note: potency is the fitted concentration of half-maximal effect; for activity change, negative = inhibition: series mostly up to about 57 µM)
Sequence of Cytochrome P450 2D6 (Homo sapiens) (P10635 whole entry, looked up): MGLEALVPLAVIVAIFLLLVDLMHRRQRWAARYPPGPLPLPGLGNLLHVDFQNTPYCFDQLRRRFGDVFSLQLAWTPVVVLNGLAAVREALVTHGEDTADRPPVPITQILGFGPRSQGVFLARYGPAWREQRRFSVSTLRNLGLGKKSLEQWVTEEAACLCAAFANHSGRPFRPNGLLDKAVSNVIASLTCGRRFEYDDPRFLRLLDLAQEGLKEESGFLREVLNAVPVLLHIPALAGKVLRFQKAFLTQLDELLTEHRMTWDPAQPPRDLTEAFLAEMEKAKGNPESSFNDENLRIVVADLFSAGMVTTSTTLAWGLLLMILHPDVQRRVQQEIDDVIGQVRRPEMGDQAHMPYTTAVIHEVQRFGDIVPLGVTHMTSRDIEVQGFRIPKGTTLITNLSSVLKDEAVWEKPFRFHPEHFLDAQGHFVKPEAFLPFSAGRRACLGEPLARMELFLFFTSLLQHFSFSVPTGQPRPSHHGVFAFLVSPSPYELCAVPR
Summary of the method: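 P450-Glo CYP2D6 system: proluciferin substrate converted by enzyme to luciferin, read by luminescence proportional to activity. Enzyme-substrate mix with compound 10 min at room temperature, then NADPH regeneration 1 h before detection reagent.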

[11] = target: Cytochrome P450 2C9 (Homo sapiens) (UniProt P11712); test: Cytochrome P450 family 2 subfamily C member 9 (CYP2C9) small molecule antagonists: luciferase biochemical (cell-free) qHTS assay (AID 1645842; active = well fitted curve in the direction sought with a large enough effect in the repeat runs; an effect the other way counts as inactive or inconclusive; note: nearly all actives have a fitted effect of over 55% in size; note: potency is the fitted concentration of half-maximal effect; for activity change, negative = inhibition: series mostly up to about 57 µM)
Sequence of Cytochrome P450 2C9 (Homo sapiens) (P11712 whole entry, looked up): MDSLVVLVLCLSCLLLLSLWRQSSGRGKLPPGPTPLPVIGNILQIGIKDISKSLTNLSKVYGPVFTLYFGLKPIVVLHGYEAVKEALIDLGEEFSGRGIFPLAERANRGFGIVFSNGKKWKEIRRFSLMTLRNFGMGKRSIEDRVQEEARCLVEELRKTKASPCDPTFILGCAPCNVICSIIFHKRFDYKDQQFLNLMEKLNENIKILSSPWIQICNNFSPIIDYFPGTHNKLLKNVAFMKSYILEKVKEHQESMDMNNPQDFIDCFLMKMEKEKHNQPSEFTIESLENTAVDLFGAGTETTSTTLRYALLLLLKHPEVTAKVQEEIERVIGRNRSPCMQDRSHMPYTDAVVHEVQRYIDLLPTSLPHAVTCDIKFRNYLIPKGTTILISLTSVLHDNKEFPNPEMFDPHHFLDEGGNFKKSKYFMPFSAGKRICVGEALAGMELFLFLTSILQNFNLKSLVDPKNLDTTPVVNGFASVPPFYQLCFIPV
Summary of the method: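 P450-Glo CYP2C9 system: proluciferin substrate with enzyme in mix containing 0.4% BSA, 10 min at room temperature, then NADPH regeneration solution added and incubated 1 h at 37C. Detection reagent stopped reaction; luminescence read after 20 min as RLU.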

[12] = Primary qHTS for inhibitors of nuclear receptor binding SET domain protein 2 (NSD2) in an RCH-ACV wild type WT cells (2C) (AID 1645877); note: nearly all actives have a fitted effect of over 70% in size; note: potency is the fitted concentration of half-maximal effect
[13] = A High-Content qHTS Against Drug Library for the Identification of Small Molecules that Inhibit DYT1 Early Onset Primary Dystonia-Associated Cell Pathology (AID 1645839; calls by dose curve; note: series mostly up to about 46 µM)
Summary of the method: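 High-content imaging quantified EGFP-TorsinA mislocalization in HEK293-derived cells inducibly expressing DYT1 mutant torsinA, after 48 h exposure to compound given together with tetracycline induction. Cell count served as a toxicity channel alongside %pathology.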

[14] = Counterscreen qHTS for small molecule stabilizers of the endoplasmic reticulum resident proteome: GLuc-NoTag assay (AID 1508627);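 note: SH-SY5Y cells given compound then 100 nM thapsigargin to empty ER calcium; series mostly up to about 76 µM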
Summary of the method: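 Counterscreen line: SH-SY5Y-GLuc-NoTag cells, treated with compound 19 hr before a 4 hr, 100 nM thapsigargin calcium depletion. Secreted Gaussia luciferase in the medium was measured by luminescence after coelenterazine was added (0.07x final), with cells unlysed.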

[15] = Confirmatory qHTS for small molecule stabilizers of the endoplasmic reticulum resident proteome: Secreted ER Calcium Modulated Protein (SERCaMP) assay (AID 1508628); note: nearly all actives have a fitted effect of over 40% in size; note: potency is the fitted concentration of half-maximal effect
Summary of the method: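 GLuc-SERCaMP-expressing SH-SY5Y cells, pretreated 16 h with compound, are challenged with thapsigargin to empty ER calcium stores; after 4 h, coelenterazine is added directly to the medium and luminescence is imaged.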

[16] = Cell Viability qHTS for small molecule stabilizers of the endoplasmic reticulum resident proteome (AID 1508629); conditions: cell viability counter-screen, 100 nM thapsigargin for final 4 h;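 note: human SH-SY5Y neuroblastoma cells carrying the GLuc-SERCaMP reporter; compound exposure about 46 h in total before the viability read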

Oc1ccc2ccccc2c1SSc1c(O)ccc2ccccc12
outcome [1]: inactive
outcome [2]: inactive
Potency [3]: inactive
Potency [4]: 23.5 µM (active) and 16.4 µM (active)

CC1=C(C)C(=O)C(C(CCCCCC(=O)O)c2ccccc2)=C(C)C1=O (stereo not given)
Potency [5]: inactive
Potency [6]: inactive
outcome [7]: inactive
Potency [3]: inactive
Potency [8]: inactive
Potency [9]: inactive
Potency [10]: 11 µM (active)
Potency [11]: 17.4 µM (active)
Potency [4]: inactive

CC1Cc2ccccc2N1NC(=O)c1ccc(Cl)c(S(N)(=O)=O)c1 (stereo not given)
Potency [5]: inactive
Potency [6]: inactive
outcome [7]: inactive
Potency [3]: inactive
Potency [8]: inactive
Potency [9]: inactive
Potency [10]: inactive
Potency [11]: inactive
Potency [4]: inactive
Potency [12]: inactive

Cc1cc(=O)oc2cc(O)ccc12
Potency [5]: inactive
Potency [6]: inactive
outcome [7]: inactive
Potency [3]: inactive
Potency [9]: inactive
Potency [13]: inactive
Potency [10]: inactive
Potency [11]: inactive
Potency [4]: inactive
Potency [12]: inactive

CN(C)C(=O)COC(=O)Cc1ccc(OC(=O)c2ccc(N=C(N)N)cc2)cc1
Potency [5]: inactive
Potency [6]: inactive
outcome [7]: inactive
Potency [3]: inactive
Potency [8]: inactive
Potency [9]: inactive
Potency [10]: inactive
Potency [11]: inactive
Potency [4]: inactive
Potency [12]: inactive

CN(C)c1ccc(O)c2c1C[C@H]1C[C@H]3[C@H](N(C)C)C(=O)C(C(N)=O)=C(O)[C@@]3(O)C(=O)C1=C2O
Potency [5]: inactive
Potency [6]: inactive
outcome [7]: inactive
Potency [3]: inactive
Potency [14]: inactive
Potency [15]: inactive
max response [16]: 11.6% (inactive)
Potency [9]: inactive and 31.6 µM (active)
Potency [10]: inactive
Potency [11]: inactive
Potency [4]: inactive
Potency [12]: inactive

Cc1cc2cc3c(C)cc(=O)oc3c(C)c2o1
Potency [5]: inactive
Potency [6]: inactive
outcome [7]: inactive
Potency [3]: inactive
Potency [8]: inactive
Potency [9]: inactive
Potency [10]: inactive
Potency [11]: inactive
Potency [4]: inactive
Potency [12]: inactive

O=C(O)c1cc(=O)c2c(OCC(O)COc3cccc4oc(C(=O)O)cc(=O)c34)cccc2o1
Potency [5]: inactive
Potency [6]: inactive
outcome [7]: inactive
Potency [3]: inactive
Potency [8]: inactive
Potency [14]: inactive
Potency [15]: inactive
max response [16]: 17.9% (inactive)
Potency [9]: inactive
Potency [10]: inactive
Potency [11]: inactive
Potency [4]: inactive
Potency [12]: inactive

Cc1ncc([N+](=O)[O-])n1CC(C)O (stereo not given)
Potency [5]: inactive
Potency [6]: inactive
outcome [7]: inactive
Potency [3]: inactive
Potency [8]: inactive
Potency [9]: inactive
Potency [10]: inactive
Potency [11]: inactive
Potency [4]: inactive
Potency [12]: inactive

COc1cc(OC)c(C(=O)CCCN2CCCC2)c(OC)c1
Potency [5]: inactive
Potency [6]: inactive
outcome [7]: inactive
Potency [3]: inactive
Potency [8]: inactive
Potency [9]: inactive
Potency [13]: inactive
Potency [10]: 11 µM (active)
Potency [11]: inactive
Potency [4]: inactive
Potency [12]: inactive

CN1CCC(=C2c3ccccc3CCc3sccc32)CC1
Potency [5]: inactive
Potency [6]: inactive
outcome [7]: inactive
Potency [3]: inactive
Potency [8]: inactive
Potency [14]: inactive
Potency [15]: 25.1 µM (active)
Potency [10]: 1.1 µM (active)
Potency [11]: inactive

Oc1ccc(OCc2ccccc2)cc1
Potency [5]: inactive
Potency [6]: inactive
outcome [7]: inactive
Potency [3]: inactive
Potency [8]: inactive
Potency [9]: inactive
Potency [13]: inactive
Potency [10]: 15.5 µM (active)
Potency [4]: inactive and 2.63 µM (active)
Potency [12]: inactive and 4.68 µM (active)

CCN(CCO)CCCC(C)Nc1ccnc2cc(Cl)ccc12 (stereo not given)
activity change, negative = inhibition [5]: 7.97% [at 5.1 µM] (inactive)
activity change, negative = inhibition [6]: -4.11% [at 6.17 µM] (inactive)
activity change, negative = inhibition [7]: 13.1% [at 4.81 µM] (inactive)
activity change [3]: -0.436% [at 0.431 µM] (inactive)
Potency [8]: inactive
Potency [9]: inactive
activity change, negative = viability loss [4]: 1.42% [at 4.96 µM] (inactive) and 7.11% [at 4.96 µM] (inactive)

Cc1cc2c(s1)Nc1ccccc1N=C2N1CCN(C)CC1
Potency [5]: inactive
Potency [6]: inactive
outcome [7]: inactive
Potency [3]: inactive
Potency [8]: inactive
Potency [9]: inactive
Potency [10]: inactive
Potency [11]: inactive
Potency [12]: 23.5 µM (active)

Clc1ccc(C(Cn2ccnc2)OCc2ccsc2Cl)c(Cl)c1 (stereo not given)
Potency [5]: inactive
Potency [6]: inactive
outcome [7]: inactive
Potency [3]: inactive
Potency [8]: inactive
Potency [10]: 0.692 µM (active)
Potency [11]: 0.0692 µM (active)
Potency [4]: 18.6 µM (active)
Potency [12]: 18.6 µM (active)

CC(C)[C@H](N)C(=O)OCCOCn1cnc2c(=O)[nH]c(N)nc21
Potency [5]: inactive
Potency [6]: inactive
outcome [7]: inactive
Potency [3]: inactive
Potency [9]: inactive
Potency [13]: inactive
Potency [10]: inactive
Potency [11]: inactive
Potency [4]: inactive

O=C(NCCO[N+](=O)[O-])c1cccnc1
Potency [5]: inactive
Potency [6]: inactive
outcome [7]: inactive
Potency [3]: inactive
Potency [8]: inactive
Potency [10]: inactive
Potency [11]: inactive
Potency [4]: inactive

Nc1cc(C(Cl)=C(Cl)Cl)c(S(N)(=O)=O)cc1S(N)(=O)=O
Potency [5]: inactive
Potency [6]: inactive
outcome [7]: inactive
Potency [3]: inactive
Potency [8]: inactive
Potency [9]: inactive
Potency [13]: inactive
Potency [10]: inactive
Potency [4]: inactive
Potency [12]: inactive

CCOC(=O)c1c(C)n(C)c2ccc(O)cc12
Potency [5]: inactive
Potency [6]: inactive
outcome [7]: inactive
Potency [3]: inactive
Potency [8]: inactive
Potency [9]: inactive
Potency [11]: inactive
Potency [4]: inactive

O=C(O)c1cn(-c2ccc(F)cc2)c2cc(N3CCNCC3)c(F)cc2c1=O
Potency [5]: inactive
Potency [6]: inactive
outcome [7]: inactive
Potency [3]: inactive
Potency [8]: inactive
Potency [14]: inactive
max response [16]: 19.2% (inactive) and 20.4% (inactive)
Potency [9]: inactive
Potency [10]: inactive
Potency [11]: inactive
Potency [4]: inactive
Potency [12]: inactive
